Rows were chosen to be rich in hits. Some 6.5% of all compounds tested hit in one or more screens of this group.
Vaccinia Venus – vaccinia inhibition (Venus reporter) | 330,000 tested, 0.46% active | Potency, µM (highest dose often 36.5 µM), most hits filed as inhibitors | Vaccinia virus Venus reporter expression, fluorescence; calls by dose curve; tested in A549 cells; note: nearly all actives have a fitted effect of over 30% in size
MARV entry inh – Marburg virus entry inhibition. 300,000 tested, 1.8% active. Marburg virus pseudotyped entry inhibition, cell reporter. AID 540276. Potency, µM (doses to about 37.8 µM), actives largely listed as inhibitors; calls by dose curve; tested in HEK293 cells
HCMV antiviral – blocks human cytomegalovirus replication | HFF cells, HCMV-luciferase reporter, 72 h; stronger effect = lower value | activity change, negative = inhibition, % at 57.5 µM | 410,000 tested, 4.5% active | AID 1259415; in the data active = activity change below about -60%; inconclusive = no clear call, values can overlap the other calls; inactive = above about -39%
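Human foreskin fibroblasts infected with luciferase-reporter HCMV at MOI 1 PFU/cell, compounds at two doses. Luciferase measured 72 h post infection; normalized to buffer-only basal and Salinomycin (10uM) controls.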
Lassa entry inh – Lassa virus entry inhibition; AID 540256; Lassa virus pseudotype entry inhibition, cell reporter; 300,000 tested, 1.2% active; Potency, µM (titrated, usually from 37.9 µM), actives largely listed as inhibitors; calls by dose curve; tested in HEK293 cells; note: nearly all actives have a fitted effect of over 50% in size
Vaccinia mCherry – vaccinia inhibition (mCherry reporter); Vaccinia virus mCherry reporter infection, fluorescence; Potency, µM (doses to about 36.5 µM), usual class: inhibitors; 310,000 tested, 0.63% active; calls by dose curve; tested in A549 cells; note: nearly all actives have a fitted effect of over 35% in size
FMDV antiviral – blocks foot and mouth disease virus; 410,000 tested, 1.2% active; Potency, µM (series often up to 57.9 µM), most hits filed as inhibitors; FMDV antiviral cell-based qHTS; calls by dose curve; tested in HEK293T cells; note: read-out not given here; nearly all actives have a fitted effect of over 45% in size
Of the large screens only hits and unclear results are named; the others gave an inactive call; ! = a repeat was not active.

N#C/C(=C\c1ccc(-c2ccc(C(=O)O)cc2)o1)c1nc2ccccc2[nH]1	MARV entry inh 10µM, Lassa entry inh inconclusive
CN1C=CC(=C2C(=O)c3ccccc3C2=O)C=C1	none (no result: Vaccinia Venus, HCMV antiviral, Lassa entry inh, Vaccinia mCherry, FMDV antiviral)
O=C1C=CC(=O)N1c1ccc2c(c1)Cc1cc(F)ccc1-2	Vaccinia mCherry inconclusive
Clc1ccc(CN=C(Nc2ccccc2)NC2CCCCC2)cc1	MARV entry inh inconclusive, HCMV antiviral -77, Lassa entry inh inconclusive
Cc1c([N+](=O)[O-])cnc(Sc2ccccc2)c1[N+](=O)[O-]	HCMV antiviral -99, FMDV antiviral 22µM (no result: Vaccinia Venus, MARV entry inh, Lassa entry inh, Vaccinia mCherry)
O=C(NC(c1ccc(-c2ccccc2)cc1)c1cnccn1)C1CCN(Cc2ccc(Cl)c(Cl)c2)CC1 (configuration not stated)	none (no result: MARV entry inh, Lassa entry inh)
Cc1ccc(N/C=C/C(=O)c2cccs2)cc1C	MARV entry inh inconclusive, Lassa entry inh 10µM, FMDV antiviral inconclusive
O=C(NCCCN1CCOCC1)c1cc2ccccc2cc1O	none
Cc1cc(Nc2cccc([N+](=O)[O-])c2)c2ccccc2n1	Vaccinia Venus inconclusive, Vaccinia mCherry inconclusive, FMDV antiviral inconclusive
Cc1cccc(C(=O)NCC(c2ccc3c(c2)OCO3)N2CCOCC2)c1 (configuration not stated)	none (no result: MARV entry inh)
O=C(CNC(=O)c1ccccc1F)OCC(=O)N1CCCCC1	HCMV antiviral -61.8
CCCCCC(=O)O[C@]1(C(C)=O)CC[C@H]2[C@@H]3CCC4=CC(=O)CC[C@]4(C)[C@H]3CC[C@@]21C	MARV entry inh 10µM, HCMV antiviral -68, Vaccinia mCherry inconclusive
Cc1sc2ncn(CC(=O)N(C)c3cccc(C(F)(F)F)c3)c(=O)c2c1S(=O)(=O)N1CCN(c2ncccn2)CC1	none
CC#CCN1c2ccccc2[C@]23C[C@@H](C(=O)OC)N(C(=O)C4CCC4)C2=NC(C(=O)OC)=C(C(=O)OC)[C@H]13	HCMV antiviral -74.8 (no result: MARV entry inh, Lassa entry inh)
COC(=O)C1=C(c2cccc(OCc3ccccc3)c2)C[C@@H]2CC[C@H]1N2C(=O)NCc1ccccc1OC	Vaccinia Venus inconclusive, HCMV antiviral -88.4, Vaccinia mCherry inconclusive (no result: MARV entry inh, Lassa entry inh)
O=C1CC2OCC=C3CN4CCC56c7cc([N+](=O)[O-])ccc7N1C5C2C3CC46 (configuration not stated)	HCMV antiviral -88 (no result: MARV entry inh, Lassa entry inh)
CCN1CCN(C(=O)c2ccc3c(c2)N(Cc2ccccc2)C(=O)c2ccccc2S3(=O)=O)CC1	none
CC1O[C@@H](O[C@H]2C(Oc3cc(O)c4c(=O)cc(-c5ccc(O)cc5)oc4c3)OC(CO)C(O)C2O)C(O)C(O)C1O (some centres not stated)	none (no result: MARV entry inh, HCMV antiviral, Lassa entry inh)
COc1cccc(CSc2nc3cc(C(=O)NC4CCCC4)ccc3c(=O)n2Cc2ccccc2)c1	none (no result: MARV entry inh)
O=C1OCc2cc(NS(=O)(=O)c3cccs3)ccc21	HCMV antiviral -63 (no result: FMDV antiviral)
COC(=O)Oc1ccc(/C=N/NC(=O)CSCc2ccc(Cl)cc2)cc1OC	HCMV antiviral -60, Lassa entry inh inconclusive, FMDV antiviral inconclusive
CCOc1ccc(-c2cc3cc(OC)c(OC)cc3c(C)n2)cc1	none
CN1C2CCC1CC(OC(c1ccccc1)c1ccc(Cl)cc1)C2 (configuration not stated)	MARV entry inh 3.16µM, HCMV antiviral inconclusive (no result: Vaccinia Venus, Lassa entry inh, Vaccinia mCherry, FMDV antiviral)
O=C1C2ON(c3ccccc3)C(c3ccncc3)C2C(=O)N1c1ccc(N2CCOCC2)cc1 (configuration not stated)	HCMV antiviral -75 (no result: Lassa entry inh)
COC(=O)c1ccc(/C=N/NC(=O)c2ccc3nc[nH]c3c2)cc1	HCMV antiviral inconclusive (no result: Vaccinia Venus, MARV entry inh, Lassa entry inh, Vaccinia mCherry)
CCOC(=O)c1c(N)n(CCCOC(=O)c2ccco2)c2nc3ccccc3nc12	Vaccinia Venus 10µM, MARV entry inh inconclusive, Lassa entry inh inconclusive, Vaccinia mCherry inconclusive, FMDV antiviral inconclusive
N#CCCn1c(=O)c(-c2ccc(Cl)cc2)nc2cnc(N3CCNCC3)nc21	none (no result: Vaccinia Venus, MARV entry inh, HCMV antiviral, Lassa entry inh, Vaccinia mCherry)
COC(=O)C1=C(C(=O)OC)[C@@H]2N(C)c3ccc(OC)cc3[C@@]23C[C@@H](C(=O)OC)N(C(=O)c2ccc(Br)cc2)C3=N1	Vaccinia Venus 11.2µM, Vaccinia mCherry inconclusive, FMDV antiviral inconclusive (no result: MARV entry inh, Lassa entry inh)
CCN(CC)C(=O)c1sc2c(c1C)c(=O)n(CCc1ccccc1)c(=O)n2Cc1ccc(F)cc1Cl	none (no result: MARV entry inh)
Cc1ccc(CNc2c(C)c(C)nc3nncn23)cc1	MARV entry inh inconclusive, Vaccinia mCherry inconclusive, FMDV antiviral inconclusive
COC1C(O)C(C)OC(OC2C(Oc3cccc4c(O)c5c(=O)oc6ccc(C)c7c(=O)oc(c34)c5c67)OC(C)C(O)C2O)C1O (configuration not stated)	MARV entry inh inconclusive, HCMV antiviral -97, Lassa entry inh inconclusive, FMDV antiviral inconclusive
COc1ncc(-c2ccc(N3C(c4ccsc4)=Cc4ccccc4C3CC(C)=O)cc2)cn1 (configuration not stated)	none (no result: MARV entry inh, Lassa entry inh)
O=C(O)c1ccccc1-c1oc2cc(O)ccc2c(=O)c1Oc1ccccc1	none (no result: Vaccinia Venus, MARV entry inh, HCMV antiviral, Lassa entry inh, Vaccinia mCherry)
CCCC(O)c1nc2ccccc2n1CCCOc1ccc(Cl)cc1 (configuration not stated)	HCMV antiviral -75.7, FMDV antiviral 20µM
CC(=O)CC1c2ccccc2C=C(c2ccsc2)N1c1ccc(-c2cccs2)cc1 (configuration not stated)	HCMV antiviral -78 (no result: MARV entry inh, Lassa entry inh)
CCc1ccc(NC(=O)C2CCN(c3ncnc4c3nc3n4CCCCC3)CC2)cc1	HCMV antiviral -72.6, FMDV antiviral inconclusive
Cc1cccc(NC(=O)CSc2nc(C)cc(C)c2C(=O)Nc2ccc(Cl)cc2)c1	none
O=C(O)CSc1nc2c(c(C(F)(F)F)n1)CCCC2	HCMV antiviral -96.0!
CCCN1C=CC(=C2C(=O)c3ccccc3C2=O)C=C1	MARV entry inh 0.21µM, HCMV antiviral -98, Lassa entry inh 0.21µM, FMDV antiviral 1µM (no result: Vaccinia Venus, Vaccinia mCherry)
CC(C)(C)[S+](=O)([O-])/C(C#N)=C/NC1=NCCCC1	none (no result: Vaccinia Venus, HCMV antiviral, Lassa entry inh, Vaccinia mCherry, FMDV antiviral)
CCOC(=O)c1c(C)oc2nc(C)nc(NCc3ccc(F)cc3)c12	none (no result: MARV entry inh)
O=C(Cc1ccccc1)Nc1c(C(=O)Nc2ccccc2F)oc2ccccc12	none
O=C(/C=C/c1ccc(N2CCC(c3ccccc3)=N2)cc1)c1ccccc1	none
COC(=O)C(Cc1cc(Br)c(OC)c(Br)c1O)=NO	none (no result: Vaccinia Venus, HCMV antiviral, Lassa entry inh, Vaccinia mCherry, FMDV antiviral)
C[C@@H](C[C@@H](O)[C@H](O)C(C)(C)O)[C@@H]1CC[C@]2(C)C3=CC[C@H]4C(C)(C)C(=O)CC[C@]4(C)[C@H]3CC[C@@]12C	Vaccinia Venus 11µM, Vaccinia mCherry inconclusive, FMDV antiviral inconclusive
CCN1CCN(c2oc(-c3ccc(COc4ccc(C)cc4)o3)nc2C#N)CC1	none
COc1ccc2c(c1)C(=NN)c1cc(OC)ccc1-2	HCMV antiviral -87.1
O=C(OC1CNC(C#Cc2cc3ncnc(Nc4ccc5c(ccn5Cc5cc(F)ccc5F)c4)c3s2)C1)N1CCOCC1 (configuration not stated)	Lassa entry inh 4µM (no result: Vaccinia Venus, MARV entry inh, HCMV antiviral, Vaccinia mCherry, FMDV antiviral)
COCCN1C(=O)COCc2cc(-c3cnn(C)c3)ccc21	none (no result: Vaccinia Venus, MARV entry inh, Lassa entry inh, Vaccinia mCherry, FMDV antiviral)
CC1=C(c2ccc(F)cc2)S(=O)(=O)N=C1N1CCC(C(=O)NCCc2cccc(C)c2)CC1	none (no result: MARV entry inh)
Cc1noc(C)c1S(=O)(=O)NCCc1csc2nc(-c3ccc(F)cc3)nn12	none (no result: MARV entry inh)
CN1CCC(OC(c2ccccc2)c2ccccc2)CC1	MARV entry inh inconclusive, Lassa entry inh inconclusive
CC(/C=N/NC(=O)c1cc(-c2ccncc2)nc2ccccc12)=C\c1ccco1	Vaccinia Venus inconclusive, MARV entry inh 2.9µM, Vaccinia mCherry inconclusive (no result: HCMV antiviral)

Source: PubChem BioAssay
